Screening results as filed in PubChem BioAssay.
TRb-SRC2 inh – qHTS for Inhibitors of the Interaction of Thyroid Hormone Receptor and Steroid Receptor Coregulator 2; TRbeta-SRC2 peptide binding, fluorescence polarization; receptor liganded with 1 µM T3; 280,000 compounds, 0.065% hits; Potency, µM (highest dose often 106 µM), for the others: at the highest dose activity change, negative = inhibition, most hits filed as inhibitors; AID 1469, 2008;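 also: plate controls were bound peptide for no effect and peptide without receptor for full effect; nearly all actives have a fitted effect of over 50% in size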
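TRb LBD 0.6 uM + Texas Red SRC2 peptide 20 nM, 1 uM T3, Tris buffer w/ 5% DMSO; compound pinned, 5 h RT; FP read ex 555/em 632; normalized to unbound and bound controls.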
Tau fibril FP – qHTS for Inhibitors of Tau Fibril Formation, Fluorescence Polarization. Microtubule-associated protein tau (Homo sapiens), P10636. K18 P301L tau heparin fibrillization, Alexa594 FP, 6 h. 280,000 compounds, 0.39% hits. Potency, µM (titrated, usually from 57.7 µM), without a hit: at the top dose activity, negative = inhibition, usual class: inhibitors. AID 1468, 2008; also: nearly all actives have a fitted effect of over 55% in size
Target sequence (P10636 561-689 P618L limits assumed): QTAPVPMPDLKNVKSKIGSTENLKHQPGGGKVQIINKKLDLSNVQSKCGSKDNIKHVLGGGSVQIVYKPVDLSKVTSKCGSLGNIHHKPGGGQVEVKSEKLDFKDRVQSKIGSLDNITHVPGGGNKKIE
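K18 P301L tau (15 uM unlabeled/0.24 uM Alexa 594-labeled, final) + compound + heparin 20 uM final; 100 mM NaOAc pH 7; 6 hr 37 C; ThT 30 uM final added, 1 hr RT; FP ex 555/em 632 nm.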
Tau fluor counter – Counterscreen qHTS for Inhibitors of Tau Fibril Formation, Fluorescence Polarization. tau K18 P301L Alexa594 fluorescence, heparin fibrillization. Potency, µM (titrated, usually from 57.7 µM), inactives show top-dose activity change, negative = decrease. 280,000 compounds, 0.93% hits; also: nearly all actives have a fitted effect of over 55% in size
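Human K18 P301L tau (15 uM unlabeled plus 0.24 uM Alexa 594-labeled, final) in 100 mM sodium acetate pH 7 was mixed with compound and 20 uM heparin and incubated 6 hr at 37 C.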
TexasRed fluor – Total Fluorescence Counterscreen for Inhibitors of the Interaction of Thyroid Hormone Receptor and Steroid Receptor Coregulator 2; TRb/SRC2 Texas Red total fluorescence interference; 280,000 compounds, 0.29% hits; AID 1479, 2009; Potency, µM (titrated, usually from 106 µM), for the others: top-dose fluorescence change, negative = quenching; active = well fitted curve in either direction with a large enough effect; inconclusive = small, poorly fitted or top-dose-only effect
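Human TRb ligand-binding domain at 0.6 uM with 20 nM Texas Red SRC2 peptide in Tris buffer containing 1 uM T3 and 5% DMSO, incubated with compound 5 h at ambient temperature. Total fluorescence (555/632 nm) calculated as parallel + 2 × perpendicular.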
RGS12 GoLoco inh – qHTS Assay for Inhibitors of RGS12 GoLoco Motif Activity (Red Fluorophore); Guanine nucleotide-binding protein G(i) subunit alpha-1 (Homo sapiens), P63096; Gai1:RGS12 GoLoco peptide FP, rhodamine, 10 min; Potency, µM (doses to about 61.6 µM), for the others: at the top dose activity, negative = inhibition, most hits filed as inhibitors; 230,000 compounds, 0.44% hits; active = well fitted inhibition curve with a large enough effect, not every such curve was filed as active; inactive = no such curve, though single readings can be large or run the other way; also: nearly all actives have a fitted effect of over 30% in size
Target sequence (P63096 whole entry, looked up): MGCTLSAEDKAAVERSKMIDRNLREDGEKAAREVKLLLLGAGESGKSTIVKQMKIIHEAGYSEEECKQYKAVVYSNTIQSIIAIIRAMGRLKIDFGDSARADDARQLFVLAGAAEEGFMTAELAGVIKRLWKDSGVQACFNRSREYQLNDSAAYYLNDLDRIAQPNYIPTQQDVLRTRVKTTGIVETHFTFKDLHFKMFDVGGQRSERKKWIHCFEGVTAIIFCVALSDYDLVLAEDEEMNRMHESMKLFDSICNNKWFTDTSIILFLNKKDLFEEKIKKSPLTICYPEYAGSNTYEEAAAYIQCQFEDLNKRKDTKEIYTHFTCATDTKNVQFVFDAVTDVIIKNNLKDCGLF
Tau fibril ThT – qHTS for Inhibitors of Tau Fibril Formation, Thioflavin T Binding | Microtubule-associated protein tau (Homo sapiens), P10636 | recombinant tau K18 P301L (four-repeat tau fragment), heparin-induced fibrillization, ThT fluorescence | Potency, µM (titrated, usually from 57.4 µM), without a hit: at the highest dose activity, negative = inhibition, actives largely listed as inhibitors | 270,000 compounds, 2.1% hits; also: nearly all actives have a fitted effect of over 55% in size
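Aggregation was driven by heparin (20 uM final) acting on recombinant tau […] bearing P301L in 100 mM sodium acetate pH 7; fibrils were detected with Thioflavin T.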
Numbers without * were called inactive; ? = inconclusive; / = no result given; ! = a repeat was not active; [ ] = dose if it differs, or a comment. Compounds with a hit are over-represented: about 3.2% of the library has one in this group of screens. Unless noted, calls follow the shape of the dose curve; as a rule, active = well fitted curve in the direction sought with a large enough effect; inconclusive = small, poorly fitted or top-dose-only effect, or another doubt; inactive = no such curve, though single readings can be large; an effect the other way counts as inactive or inconclusive. Unless noted, % is scaled to controls: 0 for no effect and ±100 for the full control effect; potency is read from the fitted curve at half-maximal effect.

SMILES	TRb-SRC2 inh	Tau fibril FP	Tau fluor counter	TexasRed fluor	RGS12 GoLoco inh	Tau fibril ThT
CCOc1ccc(NC(=S)N(CCc2c(C)[nH]c3ccc(C)cc23)Cc2ccco2)cc1	3%	0%	?	-1%	30%	?
OC(COc1ccccc1)Cn1c2ccccc2c2ccccc21 (stereo unspecified)	4%	?	?	1%	2%	-11%
COC1=CC(=O)C(O)=C/C1=C\C=C\c1ccccc1	-6%	16µM*	?	-6%	-8%	7.9µM*
O=C(Cl)c1ccc(C(=O)Cl)cc1	5%[201 µM]	/	/	-4%[201 µM]	/	/
COc1ccc(N2CCN(c3csc4ccccc4c3=O)CC2)cc1	4%	-5%	?	0%	/	11µM*
CCn1cc(S(=O)(=O)c2ccccc2)c(=O)c2cc(F)c(N3CCCC3)cc21	3%	0%	0%	10%	/	3%
Cc1ccc(C)c([C@@H]2NC(=O)c3ccccc3N2)c1	/	/	/	/	3%[14.2 µM]	/
CNC[C@H](O)c1ccc(O)c(O)c1	1%	13µM*!	?	1%	11%	14µM*!
O=C(N/N=C/c1ccc2c(c1)OCO2)c1ccccn1	-3%	-8%	-1%	0%	4%	-14%
Cc1ccc(C=Nc2ccc(N(C)C)cc2)o1	?	25µM*	?	18%	-4%	10µM*
COC(=O)c1cc(NC(=O)c2cc(-c3ccc(Cl)cc3)oc2C(F)(F)F)ccc1N1CCOCC1	0%	-1%	?	0%	7%	/
COc1ccc2c([N+](=O)[O-])c(Cl)[nH]c2c1	5%	?	?	0%	0%	28µM*
Cc1ccc2oc(C(=O)Nc3ccc(S(=O)(=O)N(C)c4ccccc4)cc3)cc(=O)c2c1	-10%	?	?	100µM*[quencher]	/	-6%
CCN1C(=O)[C@@H]2[C@H]3C(=CC[C@@H]2C1=O)C1(OCCCO1)[C@H]1O[C@@H]1[C@H]3O	0%[11.2 µM]	?	?	0%[11.2 µM]	/	2.8µM*
C[C@H]1[C@H](C)CC[C@]2(C(=O)O)CC[C@]3(C)C(=CC[C@H]4[C@]3(C)C[C@@H](O)C3[C@](C)(CO)[C@H](O)[C@@H](O)C[C@]34C)[C@H]12 (stereo partly specified)	/	/	/	/	4%[14.2 µM]	/
O=P1(O)Oc2c(c(-c3ccccc3)cc3ccc4ccccc4c23)-c2c(-c3ccccc3)cc3ccc4ccccc4c3c2O1	4%	-13%	-9%	0%	11%	-13%
O=C1/C(=C/c2ccncc2)SC(=S)N1Nc1ccccc1	5%	?	?	2%	277%	18µM*
CCOC(=O)CN1C(c2ccc(O)cc2)Nc2ccc(Br)cc2C1c1ccccc1 (stereo unspecified)	2%	?	7.1µM*[quencher]	0%	6%	?
Cc1ccc(CNC(=O)c2ccc3c(=O)[nH]c4c(C(=O)NCC5CCCO5)sc(=S)n4c3c2)cc1 (stereo unspecified)	6%	-3%	?	-12%	-4%	8.9µM*
O=C(NC1=NCCS1)c1cc(-c2ccc(-c3ccccc3)cc2)nc2ccccc12	8%	28µM*	-23%	3%	6%	-5%
CCOc1ccc(NC(=O)N2CCOc3ccccc32)cc1	-8%	10%	?	-2%	/	-1%
O=C(O)CCC(=O)Nc1ccc(-n2ccc(C(F)(F)F)n2)cc1	-7%	-6%	-7%	-2%	-3%	/
O=C(O)[C@@H]1CCCN1Cc1c[nH]c2ccccc12	/	/	/	/	12%[14.2 µM]	/
COc1ccccc1CNc1nc(-c2ccc(C(=O)N(C)C)cc2)nc2ccccc12	/	/	/	/	6%	/
Oc1cc(-c2ccccc2)c2ccccc2c1	0%	?	?	-1%	7%	14µM*
SMILES	TRb-SRC2 inh	Tau fibril FP	Tau fluor counter	TexasRed fluor	RGS12 GoLoco inh	Tau fibril ThT
CCCCC/C=C\C/C=C\CCCCCCCC(=O)NCCc1ccc(O)c(O)c1	3%	5%	-21%	-1%	0%	-10%
Cc1noc(C)c1-c1nc(NCc2cccs2)c2ccccc2n1	/	/	/	/	-1%	/
O=C1/C(=C/c2cccs2)Sc2ccccc21	-7%	-10%	-21%	-4%	50%	?
O=C(Nc1ccc2nc(-c3ccco3)c(-c3ccco3)nc2c1)N1CCCCCC1	11%	14µM*	8.9µM*[quencher]	22µM*[quencher]	28%	7.1µM*
NC(CS)C(=O)O (stereo unspecified)	-4%	/	/	0%	4%	/
CN(C)Cc1ccccc1-c1ccc2ncnc(N3CCOCC3)c2c1	-3%	-3%	-2%	-1%	-1%	-6%
Cc1cc(C)c2nc3c(c([C@H](O)C4CCCCN4)c2c1)CC/C3=C/c1ccc(Cl)cc1 (stereo partly specified)	/	/	/	/	7%[14.2 µM]	/
COc1cc(/C=N/N=C2/C(=O)Nc3ccccc32)cc(OC)c1O	0%[53 µM]	?	?	-6%[53 µM]	-14%	11µM*
O=C(Nc1ccc2c(c1)OCCO2)c1cccc2nc3ccccc3nc12	-7%	5%	?	-6%	-16%	4.5µM*
C=CCSc1nc2ccccc2n1C(=O)/C=C/c1cc(OC)c(OC)c(OC)c1	-6%	22µM*	-17%	3%	7%	25µM*
O=C1CCNc2c(Cl)cccc21	-2%	?	-4%	-5%	4.5µM*	-4%
Cc1ccc(Cl)cc1NC(=O)N1CCC2(CC1)Oc1ccccc1C(=O)N2Cc1ccccc1F	-5%	-5%	-23%	35µM*[quencher]	/	-11%
CN1C(=O)CSc2ccc(NC(=O)NCCC3=CCCCC3)cc21	4%	?	14µM*[quencher]	-2%	30%	-27%
COc1cccc([C@@H]2Oc3ccc(Br)cc3C(=O)[C@H]2OC(=O)NS(=O)(=O)c2ccc(C)cc2)c1	4%	8%	-7%	-2%	-3%	-6%
